Our source for the growth values is PubChem BioAssay (NCI).

Molecules are shown by their SMILES. About 83,000 compounds went through this panel and 20% of them were active in at least one assay; those are over-represented in the sample as a whole.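 Interpretation: 100, growth as untreated; towards 0, rising growth inhibition; 0, no net growth; 0 to -100, cell death. Compounds scoring below 10 were considered active.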 Active and inactive are the calls of the source.

For this experiment, the system named is RPMI-8226 leukemia. Description: NCI-60 one-dose screen, 48 h (100 = growth as untreated, 0 = no growth, -100 = all killed). Conditions: 10 µM unless noted. On the procedure:
Growth inhibition of the RPMI-8226 human tumor cell line is measured as a screen for anti-cancer activity. Cells are grown in 96 well plates and exposed to the test compound for 48 hours. Compounds are tested at a single concentration, which is 10^-5 M for most compounds. The reported endpoint is percent growth (GI% or GIPRCNT), where numbers from 0 - 100% represent growth inhibition, and numbers from -100% - 0 represent cell death. For example, a value of 40 represents 60% growth inhibition. A value of 0 means no net growth occurred over the course of the experiment. A value of -40 indicates 40% of cells at the beginning of the experiment died by the end of the experiment. A value of -100 means all cells are dead at the end of the experiment.
NCI-60 Human Tumor Cell Lines Screen was performed using the standard one-dose NCI protocol, which is described in more detail at https://dtp.cancer.gov/discovery_development/nci-60/default.htm.
Compounds with GIPRCNT values below 10 were considered active. Activity score was based on GIPRCNT using the following formula: […]
Score is 0 for GIPRCNT values of 100 or above, 50 for GIPRCNT values of 0, and 100 for GIPRCNT values of -100.
For `COc1ccc2c(c1)c(CC(=O)[Se]CCC#N)c(C)n2C(=O)c1ccc(Cl)cc1`, the growth is 50.9% (inactive).
In the case of `COc1ccc([C@@H]2c3[nH]c4ccccc4c3C[C@H]3C(=O)N(C4CCN(CC5CCCCC5)CC4)CC(=O)N23)c(OC)c1`, the growth is 53.6% (inactive).
`CN(C)CCCOc1ccc2c(c1)CN(C(=O)c1cc(C(=O)N3Cc4cccc(F)c4C3)ccc1O)C2`: the growth is 98.9% (inactive).
Turning to `CC1(C)[C@@H](O)CC[C@]2(C)[C@H]3CC[C@@H]4[C@H]5[C@H](C(=O)/C=C\c6ccccn6)CC[C@]5(O)CC[C@@]4(C)[C@]3(C)CC[C@@H]12`, the growth was -19.2% (active).
To `COc1ccc2c(c1)c(CC(=O)[Se]CC#N)c(C)n2C(=O)c1ccc(Cl)cc1` belongs 20.5% (inactive); to `CC(=O)O[C@@H]1C(=O)N(c2cnccn2)[C@H]1c1ccccc1[N+](=O)[O-]`, 13.3% (inactive); to `CCCCCc1ccc(S(=O)(=O)Nc2cc(-c3csc(NC(=O)CN4CCN(C)CC4)n3)ccc2OC)cc1`, -27% (active).
In the case of `O=C(c1ccc(O)c(C(=O)N2Cc3ccc(OCCC[P+](c4ccccc4)(c4ccccc4)c4ccccc4)cc3C2)c1)N1Cc2cccc(F)c2C1`, the growth was 31.8% (inactive).
`COc1cc(-c2nn(C(C)(C)C)cc2-c2ccnc(NCCCNS(=O)(=O)c3ccc(Cl)cc3)n2)ccc1Cl`: the growth is 66.1% (inactive).
For `COc1ccccc1-n1cc(C#N)c(N)c1C(=O)c1ccc(Br)cc1`, the growth is 92.4% (inactive).
To `N#Cc1cccc(/C(N)=N/C(N)=N/c2nc3ccccc3s2)c1` belongs 8.74% (active); to `Cc1ccc(-c2cc3nc(C(Cl)Cl)nc(C)n3n2)cc1`, 94.6% (inactive).
In the case of `C#Cc1nc(C(C)=O)cs1`, the growth is 92.5% (inactive).
To `O=C(O)c1ccc(-n2cc(CNc3cc(F)c(F)c(F)c3)c(-c3ccc(F)cc3)n2)cc1` belongs 76.3% (inactive); to `CC(C)(O)c1cncc(-c2ccc3ncnc(NCc4ccccc4)c3c2)c1`, 84.6% (inactive); to `Cc1ccc(CSc2nc(-c3ccc(Cl)cc3)c(C#N)c(N3CCNCC3)n2)cc1`, 69.4% (inactive).
Regarding `CC1=NC2=NN3C(=NN2C(c2ccccc2)=C1)N=NC(c1ccc(Br)cc1)=C3c1ccc(Br)cc1`, the growth is 111% (inactive).
In the case of `COc1cc(-c2nc(SCCC(C)C)nc(NNC(=O)c3ccncc3)c2C#N)cc(OC)c1OC`, the growth was 100% (inactive).
To `NC(=O)c1cccc(-n2ccc3cc(NC(=O)Nc4ccc(N5CCOCC5)c(C(F)(F)F)c4)ccc32)n1` belongs -30.7% (active); to `FC(F)(F)c1cc(Nc2cccc(Oc3ccc(NC4=NCCN4)nc3)c2)ccc1Cl`, -37.6% (active).
Turning to `CS(=O)(=O)Nc1cc(-c2ccc3ncc(C#N)c(NCc4ccccc4O)c3c2)cnc1Cl`, the growth is -21% (active).
Take `COc1cc(OC)cc(C(=O)Nc2cccc(C#Cc3cccc4[nH]nc(N)c34)c2)c1`: the growth was 18.6% (inactive).
To `N/C(=N\C(N)=N\c1nc2ccccc2s1)c1ccc2ccccc2c1` belongs 76.7% (inactive); to `CCCCCc1ccc(S(=O)(=O)Nc2cccc(-c3csc(NC(=O)CCCCCN4CCN(C)CC4)n3)c2)cc1`, -22.5% (active).
For the molecule `O=C1CCCC2=C1C(c1c[nH]c3ccc(Br)cc13)Cc1cc(Br)ccc1N2` (stereo not given), the growth is 25.1% (inactive).
For `C#CCC#CCN1CCC[C@H]1C(=O)NCC(=O)OC`, the growth is 113% (inactive).
As for `C[C@H](CCC(=O)NCc1ccc(C(=O)Nc2ccccc2N)cc1)[C@H]1CC[C@H]2[C@@H]3[C@@H](O)C[C@@H]4C[C@H](O)CC[C@]4(C)[C@H]3CC[C@]12C`, the growth is 5.86% (active).
For the molecule `Cc1ccc2c(c1)C13C(=C2Br)CCCN1C(=O)c1ccccc13` (stereo not given), the growth is 80.4% (inactive).
To `N#Cc1c(NC(=O)c2cccc(C(F)(F)F)c2F)sc2c1CCC(=O)C2` belongs -24.6% (active).
As for `O=C(NNc1nc2cc(F)c(F)cc2n2c(CN3CC4CNCC4C3)ccc12)c1ncccn1` (stereo not given), the growth was 18.7% (inactive).
Next, `O=S(=O)(Nc1cccc2ccccc12)c1ccc(-c2cnc(C3CC3)o2)cc1`: 14.4% (inactive).
For the molecule `CC(C)(C)n1cc(-c2ccnc(NCCCNS(=O)(=O)c3cccc(F)c3)n2)c(-c2ccc(Cl)c(O)c2)n1`, the growth is 76% (inactive).
On to `COc1ccc(N2CCN(C3=C(Cl)C(=O)C(C)=C(C)C3=O)CC2)cc1`, for which the growth was 89.4% (inactive).
On to `Cc1cccc2c3c(sc12)C(c1ccc(F)cc1)C(C#N)=C(/N=C/c1ccc(Cl)cc1)O3` (stereo not given), for which the growth was 19.7% (inactive).
Take `NC(N)=Nc1ccc(Oc2cccc(Nc3ccc(Cl)c(C(F)(F)F)c3)c2)cc1`: the growth was 33.7% (inactive).
To `CCN1CCN(Cc2ccc(C(=O)Nc3ccc(C)c(Oc4ccc(-c5[nH]nc6ncnc(N)c56)cc4)c3)cc2C(F)(F)F)CC1` belongs 65.8% (inactive); to `COc1cc(-c2nn(C(C)(C)C)cc2-c2ccnc(NCCCNS(=O)(=O)c3ccc(C)cc3)n2)ccc1Cl`, 88.9% (inactive).
`C=C(C)[C@@H]1CC[C@]2(COC)CC[C@]3(C)[C@H](CC[C@@H]4[C@@]5(C)CCCNC(C)(C)[C@@H]5CC[C@]43C)[C@@H]12`: the growth was -36.8% (active).
Turning to `COc1cc2oc(-c3cccc(NC(=O)c4cc(N)ccc4Cl)c3)cc(=O)c2c(OC)c1OC`, the growth was 60.2% (inactive).
To `CCOC(=O)C(=O)/C(=C\c1ccc(Cl)cc1)C(=O)N1C(=S)NC(=O)C1CC(C)C` (stereo not given) belongs 93.2% (inactive).
